# Laboratory results as given in PubChem BioAssay (EPA / NIEHS).
# Values joined by “and” are separate entries in the source; they are usually repeats but may differ in a detail not shown here. Equal entries are not always repeated. Active and inactive are the calls of the source. How the source made its calls: active means hit-call score of the fitted dose curve at least 0.9, where 1 is the maximum; inactive means score below 0.9.
# Legend:
# [1] = read-out: Macrophage colony-stimulating factor (MCSF), CSF1 (gene 1435); test: BSK_hDFCGF_MCSF: BioMAP Diversity Plus: hDFCGF Assay for Macrophage colony-stimulating factor (MCSF) Biomarker Activity (AID 2283060); details: primary human foreskin fibroblasts; actives raise or lower the signal
# Summary of the method: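 Human foreskin primary fibroblasts were treated with test chemical for 24 h, and M-CSF was then measured by ELISA. Data were fitted bidirectionally against DMSO as the negative control and activity baseline.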
# [2] = BSK_hDFCGF_SRB: Viability Assessment in the BioMAP Diversity Plus: hDFCGF Assay (AID 2283061); details: primary human foreskin fibroblasts;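 further: cells exposed to compound for 24 h before the read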
# Summary of the method: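 Human foreskin primary fibroblasts were treated with compound and assessed 24 h after dosing. Total protein was measured by sulforhodamine B staining (0.1% SRB after 10% TCA fixation, 560 nm read) as a cytotoxicity marker, with bidirectional fitting against DMSO baseline.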
# [3] = read-out: TIMP metallopeptidase inhibitor 1 (TIMP1), TIMP1 (gene 7076); test: BSK_hDFCGF_TIMP1: BioMAP Diversity Plus: hDFCGF Assay for TIMP metallopeptidase inhibitor 1 (TIMP1) Biomarker Activity (AID 2283062); details: primary human foreskin fibroblasts; actives raise or lower the signal
# Summary of the method: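 Primary human foreskin fibroblasts in the hDFCGF system were dosed with compound for 24 h, then TIMP-1 was measured by ELISA. Activity was fitted bidirectionally relative to DMSO control; parallel SRB staining assessed cytotoxicity.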
# [4] = read-out: Monokine induced gamma interferon (MIG), CXCL9 (gene 4283); test: BSK_hDFCGF_MIG: BioMAP Diversity Plus: hDFCGF Assay for Monokine induced gamma interferon (MIG) Biomarker Activity (AID 2283063); details: primary human foreskin fibroblasts; actives raise or lower the signal
# Summary of the method: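 ELISA read-out of MIG from primary human dermal fibroblasts 24 h post-dosing. Gain or loss of signal fitted bidirectionally, DMSO as baseline.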
# [5] = read-out: Matrix Metallopeptidase 1 (MMP1), MMP1 (gene 4312); test: BSK_hDFCGF_MMP1: BioMAP Diversity Plus: hDFCGF Assay for Matrix Metallopeptidase 1 (MMP1) Biomarker Activity (AID 2283064); details: primary human foreskin fibroblasts; actives raise or lower the signal
# Summary of the method: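 Primary human foreskin fibroblasts exposed to chemicals for 24 h; MMP1 measured by ELISA. Cytotoxicity tracked by SRB staining in parallel cultures; bidirectional fit relative to DMSO.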
# [6] = read-out: Vascular cell adhesion molecule 1 (VCAM1), VCAM1 (gene 7412); test: BSK_hDFCGF_VCAM1: BioMAP Diversity Plus: hDFCGF Assay for Vascular cell adhesion molecule 1 (VCAM1) Biomarker Activity (AID 2283065); details: primary human foreskin fibroblasts; actives raise or lower the signal;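 on AC50: VCAM-1 protein level quantified by ELISA after 24 h chemical exposure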
# Summary of the method: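 Primary human foreskin fibroblasts (hDFCGF system) were dosed with chemical and VCAM-1 was measured by ELISA 24 h later. Bidirectional curve fitting used DMSO as negative control and activity baseline.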
# [7] = read-out: Plasminogen activator inhibitor-1 (PAI1), SERPINE1 (gene 5054); test: BSK_hDFCGF_PAI1: BioMAP Diversity Plus: hDFCGF Assay for Plasminogen activator inhibitor-1 (PAI1) Biomarker Activity (AID 2283066); details: primary human foreskin fibroblasts; actives raise or lower the signal
# Summary of the method: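 Primary dermal fibroblasts (human foreskin), hDFCGF system; compound 24 h; PAI-1 by ELISA; bidirectional fit vs DMSO control.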
# [8] = read-out: Intercellular Adhesion Molecule 1 (ICAM1), ICAM1 (gene 3383); test: BSK_KF3CT_ICAM1: BioMAP Diversity Plus: KF3CT Assay for Intercellular Adhesion Molecule 1 (ICAM1) Biomarker Activity (AID 2283067); details: primary human keratinocytes with fibroblasts; actives raise or lower the signal
# Summary of the method: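 Human keratinocyte plus foreskin fibroblast primary co-culture was exposed to chemical for 24 h. ICAM-1 was then quantified by ELISA, and the data were fit bidirectionally against DMSO as the negative control and baseline.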
# [9] = read-out: Interferon-gamma inducible Protein 10 (IP10), CXCL10 (gene 3627); test: BSK_KF3CT_IP10: BioMAP Diversity Plus: KF3CT Assay for Interferon-gamma inducible Protein 10 (IP10) Biomarker Activity (AID 2283068); details: primary human keratinocytes with fibroblasts; actives raise or lower the signal
# Summary of the method: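 Human keratinocyte plus foreskin fibroblast primary co-culture exposed to test chemical for 24 h; IP-10 measured by ELISA. Concentration-response fitted bidirectionally against DMSO control as baseline.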
# [10] = BSK_KF3CT_SRB: Viability Assessment in the BioMAP Diversity Plus: KF3CT Assay (AID 2283069); details: primary human keratinocytes with fibroblasts;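 further: fitted for both signal gain and loss against DMSO baseline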
# Summary of the method: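 Human keratinocyte and foreskin fibroblast co-culture exposed to chemical for 24 h. Total protein measured in parallel cultures by 0.1% sulforhodamine B staining after 10% TCA fixation, read at 560 nm; bidirectional fit relative to DMSO.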
Structure (SMILES),outcome [1],outcome [2],outcome [3],outcome [4],outcome [5],outcome [6],outcome [7],outcome [8],outcome [9],outcome [10],AC50 [1],AC50 [2],AC50 [3],AC50 [4],AC50 [5],AC50 [6],AC50 [7],AC50 [8],AC50 [9],AC50 [10]
FC(F)(F)C(F)(F)C(F)(F)C(F)(F)C(F)(F)C(F)(F)C(F)(F)C(F)(F)CCS,inactive,inactive,inactive,inactive,inactive,inactive,inactive,inactive,inactive,inactive,–,–,–,–,–,–,–,–,–,–
C=CC(=O)OCC(F)(F)C(F)(F)C(F)(F)C(F)(F)C(F)(F)C(F)(F)C(F)(F)F,inactive,inactive,inactive,inactive,inactive,inactive,inactive,inactive,inactive,inactive,–,–,–,–,–,–,–,–,–,–
NC(=O)C(F)(F)C(F)(F)C(F)(F)C(F)(F)F,inactive,inactive,inactive,inactive,inactive,inactive,inactive,inactive,inactive,inactive,–,–,–,–,–,–,–,–,–,–
CC(C)(C)C(=O)CC(=O)C(F)(F)C(F)(F)C(F)(F)F,inactive,inactive,inactive,inactive,inactive,inactive,inactive,inactive,inactive,inactive,–,–,–,–,–,–,–,–,–,–
CCc1c(Br)c(Br)c(Br)c(Br)c1Br,inactive,inactive,inactive,inactive,inactive,inactive,inactive,inactive,inactive,inactive,–,–,–,–,–,–,–,–,–,–
O=P(O)(O)OCCC(F)(F)C(F)(F)C(F)(F)C(F)(F)C(F)(F)C(F)(F)F,inactive,inactive,inactive,inactive,inactive,inactive,inactive,inactive,inactive,inactive,–,–,–,–,–,–,–,–,–,–
CCCCCCC(C)OC(=O)CCCCC(=O)OC(C)CCCCCC (stereo not given),inactive,inactive,inactive,inactive,inactive,inactive,inactive,inactive,inactive,inactive,–,–,–,–,–,–,–,–,–,–
O=S(=O)(O)C(F)(F)C(F)(F)C(F)(F)C(F)(F)C(F)(F)C(F)(F)C(F)(F)F,inactive,inactive,inactive,inactive,inactive,inactive,inactive,inactive,inactive,inactive,–,–,–,–,–,–,–,–,–,–
O=C(O)C(F)(F)C(F)(F)C(F)(F)C(F)(F)C(F)(F)C(F)(F)C(F)(F)C(F)(F)C(F)(F)C(F)(F)C(F)(F)C(F)(F)C(F)(F)F,inactive,inactive,inactive,inactive,inactive,inactive,inactive,inactive,inactive,inactive,–,–,–,–,–,–,–,–,–,–
O=C(O)C(F)(F)C(F)(F)F,inactive,inactive,inactive,inactive,inactive,inactive,inactive,inactive,inactive,inactive,–,–,–,–,–,–,–,–,–,–
C=C(C)C(=O)OCCC(F)(F)C(F)(F)C(F)(F)C(F)(F)C(F)(C(F)(F)F)C(F)(F)F,inactive,inactive,inactive,inactive,inactive,inactive,inactive,inactive,inactive,inactive,–,–,–,–,–,–,–,–,–,–
FC(F)(F)C(F)(F)C(F)(F)C(F)(F)C(F)(F)C(F)(F)C(F)(F)I,inactive,inactive,inactive,inactive,inactive,inactive,inactive,inactive,inactive,inactive,–,–,–,–,–,–,–,–,–,–
FC(F)(I)C(F)(F)C(F)(F)C(F)(F)I,–,–,–,–,–,–,–,–,–,–,51.1 µM (active) and 47.7 µM (active) and 58.5 µM (active),46.3 µM (active) and 52.7 µM (active) and 54 µM (active),45.3 µM (active) and 46.7 µM (active) and 47.2 µM (active),50.1 µM (active) and 46 µM (active) and 54.4 µM (active),56.1 µM (active) and 47.6 µM (active) and 46.9 µM (active),50.3 µM (active) and 57.2 µM (active) and 46.4 µM (active),45.1 µM (active) and 50.2 µM (active) and 44.9 µM (active),45.5 µM (active) and 46.4 µM (active) and 46.6 µM (active),52.2 µM (active) and 58.4 µM (active) and 56.6 µM (active),52.6 µM (active) and 51.1 µM (active) and 58.7 µM (active)
O=C(O)C(F)(OC(F)(F)C(F)(OC(F)(F)C(F)(F)C(F)(F)F)C(F)(F)F)C(F)(F)F (stereo not given),inactive,inactive,inactive,inactive,inactive,inactive,inactive,inactive,inactive,inactive,–,–,–,–,–,–,–,–,–,–
CS(C)(=O)=O,inactive,inactive,inactive,inactive,inactive,inactive,inactive,inactive,inactive,inactive,–,–,–,–,–,–,–,–,–,–
O=C(O)C(F)(F)C(F)(F)C(F)(F)C(F)(F)F,inactive,inactive,inactive,inactive,inactive,inactive,inactive,inactive,inactive,inactive,–,–,–,–,–,–,–,–,–,–
Nc1ccc([N+](=O)[O-])cc1O,inactive,inactive,inactive,inactive,inactive,inactive,inactive,inactive,inactive,inactive,–,–,–,–,–,–,–,–,–,–
